Pf Dd2 inh: blocks in vitro growth of P. falciparum Dd2. 4.3% of 120,000 active. P. falciparum Dd2 growth, SYBR Green, 72 h. Potency, µM (highest dose often 28.9 µM), actives largely listed as inhibitors; active = well fitted inhibition curve with a large enough effect; also: nearly all actives have a fitted effect of over 65% in size
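Infected erythrocytes (Dd2, 0.3% parasitemia, 2.5% hematocrit final) are added to compound in RPMI-1640/Albumax II medium, grown 72 h at 37C in low oxygen, then lysed with saponin/Triton-X containing SYBR Green and read by fluorescence.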
Numbers stand for hits; i = inactive; [ ] = remark or other dose. Many of the other results were omitted from the sample, so hits are more common in it than they were.

SMILES	Pf Dd2 inh
O=C(N1CCC2(CC1)CC(Cc1nc(-c3cccnc3)no1)CCO2)C1(c2ccccc2)CC1 (centres undefined)	7.9µM
N#Cc1ccc(C(=O)NCc2ccc3c(c2)CCN3C(=O)c2ccc(F)cc2)cc1	5µM
O=C1COc2ccc(-c3ccncc3)nc2CN1Cc1ccccc1	i
O=C(c1ccccc1OCC1CCCN(CCCc2ccccc2)C1)N1CCCC1 (centres undefined)	i
Cc1ccc(-n2c(=O)c3cccnc3n2CC(=O)NCc2ccc(Cl)cc2)cc1	i
COc1ccc(NC(=O)N2c3ccccc3CC2c2nc(C(C)C)no2)c(OC)c1 (centres undefined)	i[5.79 µM]
O=C(CCC1CCN(S(=O)(=O)c2ccc(F)cc2)CC1)NCc1nc2ccccc2[nH]1	i
Cc1nc(C)c(CC(=O)N(Cc2ccccc2)Cc2scnc2C)s1	i
COCCNC(=O)[C@@H]1C[C@@H](O)CN1C1CCN(C(=O)c2ccc3ncccc3c2)CC1	i
O=C(O)C1CCN(C(=O)N2CC3CC(C2)[C@H]2CCCC(=O)N2C3)CC1 (some centres undefined)	i
O=C(NC1CC1)c1ccccc1OC1CN(Cc2ccc(F)cc2Cl)C1	i
c1cnc2nc(C3CCCN3)[nH]c2c1 (centres undefined)	i
CCc1ccc(Cn2nnc3c(=O)[nH]c(C4CCCN(C(=O)c5cccc(Cl)c5)C4)nc32)cc1 (centres undefined)	i
Cc1cc(CN2CCC3(C2)NC(=O)c2ccccc2O3)no1 (centres undefined)	i
c1ccc(CN2CCNc3cc(Nc4ccc(N5CCOCC5)cc4)ncc3C2)cc1	11µM
O=C(Cn1c(=O)c2c(n1Cc1ccccc1)CN(Cc1ccccc1)CC2)NCc1ccc2c(c1)OCO2	i
CN1CCNc2cc(NCc3ccccc3)ncc2C1	i
CC(C)(C)CC(=O)NCC(c1ccc2c(c1)OCO2)N1CCN(c2ccccc2)CC1 (centres undefined)	7.1µM
COCCN1C(=O)[C@H]2CN(Cc3ccc(OC)cc3OC)C[C@H]2C1=O	i
COc1ccccc1CC(=O)N1CCCc2ncc(C(=O)Nc3cccc(Cl)c3)cc21	2.5µM
Cc1cc2nc3n(c(=O)c2n1CC(=O)Nc1ccc(Cl)cc1F)CCC3	i
O=C(CCC1CC1)N1CCC(c2cc(Cc3ccccc3)[nH]n2)CC1	i
O=C1NC2(CCN(Cc3ccc(C(F)(F)F)cc3)C2)Oc2ccccc21 (centres undefined)	i
COc1cc(OCc2ccccc2)ccc1CN1C[C@@H]2CCN[C@@H]2C1	10µM
COc1ccc([C@@H]2CN(C(=O)c3sccc3C)[C@@H]3C4CCN(CC4)[C@@H]32)cc1	10µM
SMILES	Pf Dd2 inh
COc1cc2c(cc1Oc1ccccc1)NC(=O)C21CCN(C(=O)Cc2ccccc2)CC1	i
Cc1ccc(S(=O)(=O)N2CCCC(Cn3c(C)nc4cccnc43)C2)cc1F (centres undefined)	i
O=C(C1CC1)N1CC(F)(F)C[C@H]1c1nc(-c2ncccn2)no1	i
CCNC(=O)NC[C@H]1C[C@@H]2CCN1C[C@@H]2c1cc(-c2cccs2)nn1C	i
COc1ccccc1C(O)c1nc(Nc2ccc(C(C)C)cc2)n[nH]1 (centres undefined)	i
CC(C)C(=O)N1CCCC(c2noc(COc3ccccc3F)n2)C1 (centres undefined)	i
CCOC(=O)c1ccc(Nc2c(-c3ccc(O)c(OC)c3)nc3nc[nH]n23)cc1	i[0.594 µM]
O=C(CCc1nc(-c2ccccc2)no1)NC1CCCN(CCCc2ccccc2)C1 (centres undefined)	7.1µM
CCc1nc(C)ccc1OCC(=O)NCC1COc2cc(OC)ccc2C1 (centres undefined)	i
CC(C)S(=O)(=O)c1oc(-c2cccs2)nc1S(=O)(=O)c1ccc(F)cc1	10µM
Cc1cc(F)ccc1OCC(=O)c1ccc2c(c1)N(C(C)C(=O)NCc1ccc(F)cc1)C(=O)CO2 (centres undefined)	i
Cc1c(CC(=O)NCC2CC2)c2c(n1Cc1ccccc1F)CCCC2=O	i
COc1ccccc1C(=O)N1CCCCCC1c1nc(C)no1 (centres undefined)	i
CCC(C)NC(=O)Cn1nc(C)c2sc(-c3ccccc3)nc2c1=O (centres undefined)	i
O=C(CCC1CCCC1)N1CCC2(CCCCO2)CC1	i
O=C1NC2(CCCN(Cc3ccccn3)C2)COc2ccccc21 (centres undefined)	0.63µM
COc1ccccc1CN1CCOc2cc([S+](=O)([O-])N(C)C)ccc2C1	i
Cc1cn2nc(C(=O)NCCCc3ccccc3)cc2c(N2CCCC2)n1	i
CC1=C[C@@H](CNS(=O)(=O)c2ccccc2)[C@H](C(C)C)C[C@H]1CC(=O)NCCN(C)C	i
Cc1c(C(=O)OC2CCCC2)[nH]c2c1C(=O)CC(c1ccc(Cl)cc1)C2 (centres undefined)	i
COc1cccc(Nc2cc(C)nc3nc(-c4ccc(Cl)cc4)nn23)c1	i
Cc1ccsc1CN1CCc2nc(N(C)Cc3cccnc3)[nH]c(=O)c2CC1	i[5.79 µM]
CCc1ccc(NC(=O)CN(c2ccc(C)cc2)S(=O)(=O)c2c(C)nn(C)c2C)cc1	i
CS(=O)(=O)c1oc(-c2ccc(F)cc2)nc1S(=O)(=O)c1ccc(Cl)cc1	i
CCn1cnnc1CC1CCN(C(=O)CCCC(=O)n2nc(C)c3ccccc32)CC1	i
SMILES	Pf Dd2 inh
COc1ccc2nc([C@H]3CCN(CCCc4ccccc4)C3)[nH]c2c1	11µM
COc1cc2c(cc1CCc1ccccc1)N([S+](=O)([O-])c1ccc3c(c1)CCO3)CC21CCN(C(C)=O)CC1	10µM
O=c1n(-c2ccc(C(F)(F)F)cc2)nc2n1CCN([S+](=O)([O-])c1cccc(C(F)(F)F)c1)C2	i
O=C([C@H]1O[C@H](CCN2CCC(CO)CC2)CC[C@@H]1O)N1CCN(c2ccccc2)CC1	i
Cc1ccc(NC(=O)N2CCOCCNC(=O)[C@H]3CCCC[C@H]32)cc1C	i
COc1cccc(CC(=O)N2C[C@@H](Oc3cccnc3)C[C@H]2C(N)=O)c1	i
CC[C@H]1CN2CC[C@H]1C[C@@H]2CNC(=O)Nc1ccc(Br)cc1	i
COc1ccc(N2CCN(C(=O)CSc3nc4ccccc4nc3Cc3ccc(Cl)cc3)CC2)cc1	i
CC1CCCCN1Cc1nnc2cc(-c3nc(-c4ccccc4)no3)ccn12 (centres undefined)	i
O=C(CCn1ccc(=O)[nH]c1=O)NC1CCCN(CCCc2ccccc2)C1 (centres undefined)	i
COCCNC(=O)C1CN(Cc2ccccc2)C(=O)N1 (centres undefined)	i
COc1ccc(-c2cc(N3CCC(NC(=O)c4ccc5cc[nH]c5c4)CC3)n[nH]2)cc1	i
Cc1cc(C(=O)N2C[C@@H](Oc3cccnc3)C[C@H]2C(=O)N2CCOCC2)n(C)n1	i
CC(C)(C)C(=O)N1CCC2(CC1)OCC(C(=O)NCC1CCCO1)N2C(=O)c1ccc(F)cc1 (centres undefined)	i
NCc1ccc(-c2nc(C3CCOC3)nn2Cc2ccccc2)cc1 (centres undefined)	4.5µM
O=C1NC(=NC2CCCCC2)C2(CCN([S+](=O)([O-])c3ccccc3)CC2)N1c1cccnc1	i
CC(C)(C)n1ccc(C(=O)NC2CC(c3nnc(CO)n3C3CC3)C2)c1 (centres undefined)	i
COc1cc2c(cc1OC1CCCC1)NC(=O)C21CCN(c2ncc(F)cn2)CC1	i
Cc1cn2nc(C(=O)N3CCC(C)CC3)cc2c(N(C)Cc2ccccc2)n1	11µM
CN(C)C(=O)CCC[C@H]1NC[C@@H]2C[C@H]1CN(Cc1ccccc1)C2	i
Cc1ccc2[nH]c(=O)c(CCC(=O)O)cc2c1	i
CC[C@@H]1[C@@H](NC(=O)CC2Cc3ccccc3C2)[C@@H]2CCO[C@H]12	i

Screens from PubChem BioAssay.
